Our source for the outcome values is PubChem BioAssay (EPA / NIEHS).

Inconclusive results are not listed. Activity calls are given as the source filed them. How the source made its calls: active means hit-call score of the fitted dose curve at least 0.9, where 1 is the maximum; inconclusive means response in the unintended direction; inactive means score below 0.9.

Sequence of Androgen receptor (Homo sapiens) (P10275 whole entry, looked up, the tested form may be a part): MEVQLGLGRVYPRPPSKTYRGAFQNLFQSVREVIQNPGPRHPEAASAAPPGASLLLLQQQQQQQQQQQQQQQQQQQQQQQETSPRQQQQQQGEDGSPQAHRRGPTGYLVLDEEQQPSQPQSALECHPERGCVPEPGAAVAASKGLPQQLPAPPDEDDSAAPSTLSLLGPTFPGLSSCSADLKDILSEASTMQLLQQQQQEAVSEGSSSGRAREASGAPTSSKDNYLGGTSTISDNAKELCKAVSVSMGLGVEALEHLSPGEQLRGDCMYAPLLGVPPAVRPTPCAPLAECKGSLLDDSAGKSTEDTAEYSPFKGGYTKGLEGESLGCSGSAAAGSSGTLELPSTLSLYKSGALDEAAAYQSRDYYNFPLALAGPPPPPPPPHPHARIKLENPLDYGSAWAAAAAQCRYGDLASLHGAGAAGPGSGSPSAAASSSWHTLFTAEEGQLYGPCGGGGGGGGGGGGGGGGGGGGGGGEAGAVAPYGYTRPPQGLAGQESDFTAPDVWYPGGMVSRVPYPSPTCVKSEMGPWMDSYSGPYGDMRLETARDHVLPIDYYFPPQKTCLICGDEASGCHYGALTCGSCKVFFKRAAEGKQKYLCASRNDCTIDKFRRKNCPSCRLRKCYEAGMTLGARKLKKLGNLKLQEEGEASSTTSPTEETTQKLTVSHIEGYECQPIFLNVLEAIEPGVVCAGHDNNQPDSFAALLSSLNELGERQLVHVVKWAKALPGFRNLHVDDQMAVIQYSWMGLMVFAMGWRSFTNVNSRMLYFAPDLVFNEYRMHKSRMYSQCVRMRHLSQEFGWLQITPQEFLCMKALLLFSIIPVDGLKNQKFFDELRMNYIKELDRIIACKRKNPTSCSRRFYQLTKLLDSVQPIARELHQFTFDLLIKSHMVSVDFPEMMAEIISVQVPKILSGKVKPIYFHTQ

The assay addresses Androgen receptor (Homo sapiens) (UniProt P10275). The assay is described as follows: ATG_AR_TRANS: Attagene TRANS-FACTORIAL HepG2 Assay for human Androgen Receptor (AR) (AID 2282973). Particulars: HepG2 Attagene TRANS-FACTORIAL AR reporter transcription. In outline:
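Transfected HepG2, 24 h treatment, chimeric NR-Gal4 driving GAL4-UAS reporters. mRNA induction by RT-PCR/capillary electrophoresis fluorescence; DMSO as negative control and baseline.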
For `CCO[Si](C)(C)OCC`, the outcome was inactive.

For the compound `CC(C)=CCCC(C)O` (centres undefined), the outcome was inactive.

Take `CC1=CP(=O)(c2ccccc2)CC1` (centres undefined): the compound was called inactive.

Turning to `NCCNc1cccc2ccccc12`, the call was inactive.

On to `C=CC(=O)OCCCCCCCC(C)C`, for which the result was inactive.

In the case of `Cc1cc(F)ccc1-c1cc(N2CC[C@@H](O)[C@H]2CO)ncc1N(C)C(=O)C(C)(C)c1cc(C(F)(F)F)cc(C(F)(F)F)c1`, the result was inactive.

In the case of `O=C(O)c1cccc(Cl)n1`, the compound was classed as inactive.

Consider `CCCC/C=C/C=C\C=O`, for which the result was inactive.

As to `CC(=N[Si](C)(C)C)O[Si](C)(C)C`, the outcome was inactive.

Consider `CC(=O)S[C@@H]1CC2=CC(=O)CC[C@]2(C)[C@H]2CC[C@@]3(C)[C@@H](CC[C@@]34CCC(=O)O4)[C@H]12`, for which the compound was called inactive.

In the case of `CCc1ccc(C)nc1`, the compound was classed as inactive.

As to `CCCCCCCC1CCCC1=O` (centres undefined), the compound was called inactive.

`Cc1ccc(S(=O)(=O)Oc2ccc(N=Nc3ccc(-c4ccc(N=Nc5c(O)ccc6cc(S(=O)(=O)O)cc(S(=O)(=O)O)c56)c(C)c4)cc3C)cc2)cc1`: the call was inactive.

For the compound `CC=CC(F)(F)C(F)(F)C(F)(F)F`, the compound was called inactive.

With `N[C@H]1C(O)O[C@H](CO)[C@H](O)[C@@H]1O` (some centres undefined), the call was inactive.

Turning to `CC(Oc1cc(Cl)ccc1Cl)C(=O)O` (centres undefined), the call was inactive.

With `CCC(C)NC(N)=O` (centres undefined), the outcome was inactive.

Take `CC(C=O)Cc1ccc(C(C)(C)C)cc1` (centres undefined): the outcome was inactive.

As for `CCC(CC)CO`, the compound was called inactive.
